# Data from PubChem BioAssay (EPA / NIEHS).
# “And” between values parts separate entries of the source, which are not always exact repeats. Identical values can stand only once. More than one record can exist for a structure, and the calls need not agree. The source made the active and inactive calls. Rule for the calls: active = hit-call score of the fitted dose curve at least 0.9, where 1 is the maximum; inactive = score below 0.9.
# Experiments:
# [1] = APR_HepG2_MitoMembPot_72hr: Apredica 72-hour HepG2 Assay for Mitochondrial Membrane Potential (AID 2282917); settings: imaging, actives raise or lower the signal
# Summary of the method: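 Membrane potential read by MitoTracker Red CMXRos (250 nM, 30 min, pre-fixation) fluorescence imaging of HepG2 after 72 hr exposure. Ten concentrations, 0.39–200 uM, duplicate wells, 0.5% DMSO; fitted in both directions against DMSO baseline.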
# [2] = APR_HepG2_MitoticArrest_72hr: Apredica 72-hour HepG2 Assay for Mitotic Arrest (AID 2282918); settings: high-content imaging, actives raise or lower the signal
# Summary of the method: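 HepG2 cells treated 72 h at 0.39–200 uM, 0.5% DMSO final; formaldehyde-fixed, stained with Hoechst 33342 and phospho-histone H3 antibody, imaged by high-content fluorescence; bidirectional fit versus DMSO.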
# [3] = APR_HepG2_MicrotubuleCSK_72hr: Apredica 72-hour HepG2 Assay for Microtubule CSK Stabilty (AID 2282919); settings: HepG2 microtubule cytoskeleton, high-content imaging, actives raise or lower the signal
# Summary of the method: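 High-content imaging of alpha-tubulin staining in fixed HepG2 cells after 72 hr treatment with ten concentrations from 0.39 to 200 uM (0.5% DMSO). Fitting was bidirectional against DMSO; taxol served as positive control.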
# [4] = APR_HepG2_P-H2AX_24hr: Apredica 24-hour HepG2 Assay for H2AX Phosphorylation (AID 2282920); settings: high-content imaging, actives raise or lower the signal
# Summary of the method: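 HepG2 cells dosed 24 h at 0.39–200 uM (10 points, duplicate, 0.5% DMSO final). Formaldehyde-fixed and permeabilized, then immunostained for phospho-H2A.x with Hoechst. Fluorescence quantified by high-content imaging, fitted bidirectionally versus DMSO.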
# [5] = APR_HepG2_StressKinase_24hr: Apredica 24-hour HepG2 Assay for Stress Kinase (AID 2282922); settings: HepG2 stress kinase (phospho-c-Jun) imaging, actives raise or lower the signal
# Summary of the method: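 High-content imaging of phospho-c-Jun immunofluorescence in fixed, permeabilized HepG2 cells after 24 h dosing. Ten concentrations, 0.39 to 200 uM, run in duplicate at 0.5% v/v DMSO; gain or loss of signal versus DMSO.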
# [6] = APR_HepG2_p53Act_72hr: Apredica 72-hour HepG2 Assay for p53 Activation (AID 2282923); settings: high-content imaging, actives raise or lower the signal;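 note: average cellular p53 protein immunofluorescence intensity in HepG2 cells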
# Summary of the method: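 After 72 h with compound (ten points, 0.39 to 200 uM, final DMSO 0.5% v/v), fixed HepG2 cells were labelled with sheep anti-p53 and Hoechst 33342 and imaged; gain or loss versus DMSO scored.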
# [7] = APR_HepG2_MitoMass_72hr: Apredica 72-hour HepG2 Assay for Mitochondrial Mass (AID 2282924); settings: high-content imaging, actives raise or lower the signal;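 note: MitoTracker Red CMXRos stain intensity per cell imaged as mitochondrial mass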
# Summary of the method: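 Readout is imaged MitoTracker Red (250 nM, 30 min, pre-fixation) signal, fitted bidirectionally against DMSO baseline. Human HepG2 liver cells received compound 0.39–200 uM in duplicate for 72 hr, final DMSO 0.5%.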
# [8] = APR_HepG2_NuclearSize_72hr: Apredica 72-hour HepG2 Assay for Nuclear Size (AID 2282925); settings: high-content imaging, actives raise or lower the signal
# Summary of the method: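 Nuclear size was read by high-content imaging of Hoechst 33342 stain after formaldehyde fixation. Compounds ran 72 h on HepG2 at 0.39 to 200 uM, with final DMSO 0.5% v/v. Curves fitted both directions relative to DMSO control.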
# [9] = ATG_CRE_CIS: Attagene CIS-FACTORIAL HepG2 Assay for human cAMP Responsive Element (CRE) binding protein 3 (AID 2282926); settings: HepG2 CRE cis-reporter, Attagene multiplexed mRNA; actives raise or lower the signal
# Summary of the method: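 Induced reporter mRNA from a CRE cis element, measured in HepG2 among many multiplexed units at 24 h. Detection used RT-PCR plus capillary electrophoresis of fluorescent fragments; DMSO served as negative control.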
# [10] = target: CCAAT/enhancer-binding protein beta (Homo sapiens) (UniProt P17676); assay: ATG_C_EBP_CIS: Attagene CIS-FACTORIAL HepG2 Assay for human CCAAT/Enhancer Binding Protein (C/EBP) beta (AID 2282927); settings: HepG2 Attagene cis-factorial transcription factor reporter; actives raise or lower the signal
# Summary of the method: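 Endogenous transcription factor activity in human liver HepG2 cells is inferred from induction of a CEBPB-linked reporter mRNA. Exposure lasts 24 h; activity is fitted in both directions relative to DMSO.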
# [11] = ATG_CMV_CIS: Attagene CIS-FACTORIAL HepG2 Assay for human CMV (Internal Marker) (AID 2282928); settings: HepG2 CMV promoter reporter, transcription factor profiling; actives raise or lower the signal;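 note: endpoint acts as a background internal control marker rather than a target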
# Summary of the method: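 Bidirectional fits against DMSO are applied to reporter mRNA, read by RT-PCR with capillary electrophoresis, from HepG2 cells exposed 24 h. The endpoint serves as an internal CMV background marker within the cis-factorial reporter panel.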
# [12] = ATG_DR4_LXR_CIS: Attagene CIS-FACTORIAL HepG2 Assay for human Liver X Receptor (LXR), DR4 submotif (AID 2282929); settings: HepG2 Attagene DR4 cis-reporter, mRNA transcription; actives raise or lower the signal
# Summary of the method: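 Endogenous factor activity at a DR4 cis-element is read as reporter mRNA in transiently transfected HepG2 cells. Exposure lasts 24 h; transcripts are amplified, fluorescently labelled and sized by capillary electrophoresis, with DMSO as baseline.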
# [13] = target: Aryl hydrocarbon receptor (Homo sapiens) (UniProt P35869); assay: ATG_Ahr_CIS: Attagene CIS-FACTORIAL HepG2 Assay for human Aryl Hydrocarbon Receptor (Ahr) (AID 2282930); settings: HepG2 AhR cis-factorial reporter transcription; actives raise or lower the signal
# Summary of the method: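 Transient MRTU transfection of HepG2 → 24 h compound exposure → total RNA, oligo(dT) RT → PCR, 6-FAM extension, HpaI cut → CE fluorescence. DMSO = baseline; bidirectional curve fit.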
# [14] = ATG_AP_1_CIS: Attagene CIS-FACTORIAL HepG2 Assay for human Activator Protein 1 (AP-1) (AID 2282931); settings: HepG2 Attagene cis-factorial AP-1 reporter mRNA; actives raise or lower the signal
# Summary of the method: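 Fluorescence of labelled PCR fragments separated by capillary electrophoresis gives reporter mRNA levels. HepG2 with transfected cis-regulated reporter units, 24 h exposure; DMSO serves as baseline for bidirectional curve fits.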
# [15] = ATG_AP_2_CIS: Attagene CIS-FACTORIAL HepG2 Assay for human Activator Protein 2 (AP-2) (AID 2282932); settings: HepG2 AP-2 cis-reporter, Attagene transcription factor profiling; actives raise or lower the signal
# Summary of the method: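 Endogenous transcription factor activity is reported through transfected multiplex reporter constructs in HepG2, after 24 h of compound exposure. Transcripts were quantified by RT-PCR and capillary electrophoresis of fluorescent fragments. Bidirectional fit against DMSO.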
# [16] = ATG_BRE_CIS: Attagene CIS-FACTORIAL HepG2 Assay for human Bone Morphogenetic Protein (BMP) Response Element (BRE) (AID 2282933); settings: HepG2 BMP response element reporter, Attagene transcription factor profiling; actives raise or lower the signal
# Summary of the method: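 Read-out: reporter mRNA induction quantified by RT-PCR and capillary electrophoresis after 24 h chemical exposure of transfected HepG2 cells. Endogenous factor activity on the BMP response element; gain or loss fitted against DMSO baseline.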
# [17] = target: Retinoic acid receptor alpha (Homo sapiens) (UniProt P10276); assay: ATG_DR5_RAR_CIS: Attagene CIS-FACTORIAL HepG2 Assay for human Retinoic Acid Receptor Alpha (RARE), DR5 submotif (AID 2282934); settings: HepG2 Attagene cis-factorial RARE DR5 reporter, mRNA; actives raise or lower the signal;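 for AC50: reporter responds to endogenous RAR alpha beta and gamma in HepG2 not RARA alone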
# Summary of the method: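 Transient MRTU transfection of HepG2; 24 h compound treatment; TriZol RNA, oligo(dT) RT, PCR, FAM labelling, capillary electrophoresis. Bidirectional fit vs DMSO. Endogenous TF activity at DR5 RARE.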
# [18] = target: Transcription factor E2F1 (Homo sapiens) (UniProt Q01094); assay: ATG_E2F_CIS: Attagene CIS-FACTORIAL HepG2 Assay for human E2F Transcription Factor 1 (AID 2282935); settings: HepG2 Attagene cis-reporter, E2F reporter RNA transcripts; actives raise or lower the signal
# Summary of the method: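 Gain or loss of reporter transcript, fitted against DMSO, reflects E2F1-driven transcription. Transiently transfected HepG2 dosed 24 h before RNA isolation. Quantified by fluorescent RT-PCR products separated by capillary electrophoresis.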
# [19] = APR_HepG2_StressKinase_72hr: Apredica 72-hour HepG2 Assay for Stress Kinase (AID 2282921); settings: HepG2 stress kinase (phospho-c-Jun) imaging, actives raise or lower the signal
# Summary of the method: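 Stress kinase signal is phospho-c-Jun immunofluorescence (1:500 primary, Cy3 secondary) in fixed, permeabilized human HepG2 cells imaged at 20x. Exposure lasted 72 hr over ten concentrations from 0.39 to 200 uM, 0.5% DMSO, in duplicate. Bidirectional fit versus DMSO.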
# Chain of Retinoic acid receptor alpha (Homo sapiens) (P10276 whole entry, looked up): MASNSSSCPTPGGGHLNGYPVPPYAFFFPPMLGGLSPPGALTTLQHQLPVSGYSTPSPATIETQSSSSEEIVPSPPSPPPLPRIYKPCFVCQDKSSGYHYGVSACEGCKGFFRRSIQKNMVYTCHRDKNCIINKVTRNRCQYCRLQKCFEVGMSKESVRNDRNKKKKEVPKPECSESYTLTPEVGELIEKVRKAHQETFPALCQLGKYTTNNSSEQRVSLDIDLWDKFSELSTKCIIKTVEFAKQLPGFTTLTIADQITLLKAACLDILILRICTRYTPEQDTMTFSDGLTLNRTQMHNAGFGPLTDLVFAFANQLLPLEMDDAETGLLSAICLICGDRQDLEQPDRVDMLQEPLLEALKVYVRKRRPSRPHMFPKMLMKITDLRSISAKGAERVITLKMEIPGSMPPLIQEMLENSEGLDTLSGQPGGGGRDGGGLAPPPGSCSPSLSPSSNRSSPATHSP
# Chain of CCAAT/enhancer-binding protein beta (Homo sapiens) (P17676 whole entry, looked up): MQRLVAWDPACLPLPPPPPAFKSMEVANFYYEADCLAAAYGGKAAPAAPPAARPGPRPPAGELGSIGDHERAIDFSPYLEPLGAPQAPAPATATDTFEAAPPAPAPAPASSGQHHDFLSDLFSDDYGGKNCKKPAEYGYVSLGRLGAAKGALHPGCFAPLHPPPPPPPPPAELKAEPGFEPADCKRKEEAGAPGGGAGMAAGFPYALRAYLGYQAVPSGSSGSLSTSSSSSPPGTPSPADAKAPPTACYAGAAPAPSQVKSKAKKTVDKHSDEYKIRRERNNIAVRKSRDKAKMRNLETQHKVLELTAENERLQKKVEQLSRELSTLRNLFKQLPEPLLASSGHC
# Chain of Transcription factor E2F1 (Homo sapiens) (Q01094 whole entry, looked up): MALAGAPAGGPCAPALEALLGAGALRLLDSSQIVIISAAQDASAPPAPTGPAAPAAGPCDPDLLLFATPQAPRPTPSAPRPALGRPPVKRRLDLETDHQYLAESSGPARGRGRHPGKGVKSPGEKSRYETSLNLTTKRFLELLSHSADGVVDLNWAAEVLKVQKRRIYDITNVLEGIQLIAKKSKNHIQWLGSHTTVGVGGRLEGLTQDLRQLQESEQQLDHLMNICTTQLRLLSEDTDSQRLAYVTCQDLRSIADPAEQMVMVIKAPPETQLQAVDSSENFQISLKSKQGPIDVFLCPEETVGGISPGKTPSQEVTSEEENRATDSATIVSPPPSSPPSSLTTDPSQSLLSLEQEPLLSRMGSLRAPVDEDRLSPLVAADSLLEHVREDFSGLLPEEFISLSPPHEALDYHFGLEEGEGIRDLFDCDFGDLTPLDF
# Chain of Aryl hydrocarbon receptor (Homo sapiens) (P35869 whole entry, looked up): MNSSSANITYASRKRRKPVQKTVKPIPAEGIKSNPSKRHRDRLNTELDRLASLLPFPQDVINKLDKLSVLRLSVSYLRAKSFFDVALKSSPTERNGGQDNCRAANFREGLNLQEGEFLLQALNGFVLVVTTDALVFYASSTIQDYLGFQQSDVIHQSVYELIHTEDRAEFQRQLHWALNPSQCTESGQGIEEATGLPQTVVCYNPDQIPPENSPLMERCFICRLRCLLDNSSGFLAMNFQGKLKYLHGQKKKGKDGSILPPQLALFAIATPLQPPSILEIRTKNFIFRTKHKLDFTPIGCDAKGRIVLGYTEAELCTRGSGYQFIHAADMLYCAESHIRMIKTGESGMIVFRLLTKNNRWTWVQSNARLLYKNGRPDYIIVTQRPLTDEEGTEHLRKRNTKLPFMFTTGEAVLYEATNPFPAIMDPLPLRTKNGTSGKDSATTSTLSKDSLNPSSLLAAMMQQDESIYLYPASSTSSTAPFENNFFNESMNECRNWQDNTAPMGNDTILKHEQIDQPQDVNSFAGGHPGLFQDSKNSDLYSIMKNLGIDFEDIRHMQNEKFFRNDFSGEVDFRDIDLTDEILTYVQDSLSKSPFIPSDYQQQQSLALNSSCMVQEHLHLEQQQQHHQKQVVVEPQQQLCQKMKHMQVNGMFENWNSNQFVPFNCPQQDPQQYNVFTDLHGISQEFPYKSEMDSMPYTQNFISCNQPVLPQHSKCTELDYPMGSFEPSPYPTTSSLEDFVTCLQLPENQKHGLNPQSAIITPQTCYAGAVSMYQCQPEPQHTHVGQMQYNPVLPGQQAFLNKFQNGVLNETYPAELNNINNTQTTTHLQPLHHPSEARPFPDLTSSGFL
smiles,measurement,setting,value
CC(C)(O)C(=O)Nc1ccc([N+](=O)[O-])c(C(F)(F)F)c1,AC50,[1],0.889 µM (active)
same,outcome,[2],inactive
same,outcome,[3],inactive
same,outcome,[4],inactive
same,outcome,[5],inactive
same,outcome,[6],inactive
same,AC50,[7],0.652 µM (active)
same,AC50,[8],0.522 µM (active)
same,AC50,[9],51 µM (active)
same,outcome,[9],inactive
same,AC50,[10],57.1 µM (active)
same,outcome,[10],inactive
same,outcome,[11],inactive
same,outcome,[12],inactive
same,outcome,[13],inactive
same,outcome,[14],inactive
same,outcome,[15],inactive
same,AC50,[16],77 µM (active) and 121 µM (active)
same,outcome,[16],inactive
same,outcome,[17],inactive
same,outcome,[18],inactive
O=C(O)C(F)(F)C(F)(F)C(F)(F)C(F)(F)C(F)(F)C(F)(F)C(F)(F)C(F)(F)C(F)(F)F,outcome,[1],inactive
same,AC50,[2],98.1 µM (active)
same,outcome,[3],inactive
same,AC50,[4],113 µM (active)
same,outcome,[5],inactive
same,AC50,[6],113 µM (active)
same,AC50,[7],111 µM (active)
same,AC50,[8],122 µM (active)
same,AC50,[9],62.2 µM (active)
same,outcome,[9],inactive
same,outcome,[10],inactive
same,AC50,[11],86.6 µM (active)
same,outcome,[11],inactive
same,AC50,[12],27.3 µM (active) and 23.9 µM (active) and 13.3 µM (active)
same,AC50,[14],59 µM (active) and 12.1 µM (active)
same,outcome,[14],inactive
same,AC50,[15],46.5 µM (active)
same,outcome,[15],inactive
same,outcome,[16],inactive
same,outcome,[17],inactive
same,outcome,[18],inactive
ClC(Cl)=C(c1ccc(Cl)cc1)c1ccc(Cl)cc1,outcome,[1],inactive
same,AC50,[2],22.5 µM (active)
same,outcome,[3],inactive
same,AC50,[4],53.7 µM (active)
same,outcome,[5],inactive
same,outcome,[6],inactive
same,AC50,[7],60.2 µM (active)
same,outcome,[8],inactive
same,AC50,[9],167 µM (active)
same,outcome,[9],inactive
same,AC50,[10],166 µM (active)
same,outcome,[10],inactive
same,AC50,[11],57.2 µM (active) [middle of 4 runs]
same,AC50,[12],44.6 µM (active) [middle of 4 runs]
same,AC50,[14],100 µM (active) and 64.2 µM (active) and 73.8 µM (active)
same,AC50,[15],135 µM (active)
same,outcome,[15],inactive
same,outcome,[16],inactive
same,AC50,[17],13.2 µM (active)
same,outcome,[17],inactive
same,AC50,[18],175 µM (active)
same,outcome,[18],inactive
O=C(NC(=O)c1cc(F)c(F)cc1Cl)Nc1cc(F)ccc1N1CCC(C(=O)O)CC1,outcome,[1],inactive
same,outcome,[2],inactive
same,outcome,[3],inactive
same,outcome,[4],inactive
same,outcome,[5],inactive
same,outcome,[6],inactive
same,outcome,[7],inactive
same,outcome,[8],inactive
same,outcome,[9],inactive
same,outcome,[10],inactive
same,outcome,[11],inactive
same,outcome,[12],inactive
same,outcome,[14],inactive
same,outcome,[15],inactive
same,outcome,[16],inactive
same,AC50,[17],4.16 µM (active)
same,outcome,[18],inactive
Cc1cccc([N+](=O)[O-])c1,outcome,[1],inactive
same,outcome,[2],inactive
same,outcome,[3],inactive
same,outcome,[4],inactive
same,outcome,[5],inactive
same,outcome,[6],inactive
same,outcome,[7],inactive
same,outcome,[8],inactive
same,outcome,[9],inactive
same,outcome,[10],inactive
same,outcome,[11],inactive
same,outcome,[12],inactive
same,outcome,[14],inactive
same,outcome,[15],inactive
same,outcome,[16],inactive
same,outcome,[17],inactive
same,outcome,[18],inactive
c1ccc(-c2ccccc2)cc1,outcome,[1],inactive
same,outcome,[2],inactive
same,outcome,[3],inactive
same,outcome,[4],inactive
same,outcome,[5],inactive
same,outcome,[6],inactive
same,outcome,[7],inactive
same,outcome,[8],inactive
same,outcome,[9],inactive
same,outcome,[10],inactive
same,outcome,[11],inactive
same,outcome,[12],inactive
same,outcome,[14],inactive
same,outcome,[15],inactive
same,outcome,[16],inactive
same,outcome,[17],inactive
same,outcome,[18],inactive
O=NN(c1ccccc1)c1ccccc1,AC50,[1],0.0668 µM (active)
same,outcome,[2],inactive
same,outcome,[3],inactive
same,outcome,[4],inactive
same,outcome,[5],inactive
same,outcome,[6],inactive
same,outcome,[7],inactive
same,outcome,[8],inactive
same,outcome,[9],inactive
same,outcome,[10],inactive
same,outcome,[11],inactive
same,outcome,[12],inactive
same,outcome,[13],inactive
same,AC50,[14],118 µM (active)
same,outcome,[15],inactive
same,outcome,[16],inactive
same,outcome,[17],inactive
same,outcome,[18],inactive
CC#Cc1cc(C)nc(Nc2ccccc2)n1,outcome,[1],inactive
same,outcome,[2],inactive
same,outcome,[3],inactive
same,outcome,[4],inactive
same,outcome,[19],inactive
same,outcome,[5],inactive
same,AC50,[6],103 µM (active)
same,outcome,[7],inactive
same,outcome,[8],inactive
same,outcome,[9],inactive
same,outcome,[10],inactive
same,outcome,[11],inactive
same,AC50,[12],75 µM (active)
same,outcome,[14],inactive
same,outcome,[15],inactive
same,outcome,[16],inactive
same,outcome,[17],inactive
same,outcome,[18],inactive
